Laboratory results published in ChEMBL document CHEMBL4513146, “CO-ADD screening of Karazin Kharkiv National University (Ukraine) compounds”.
Measured potencies and affinities stand elsewhere.

How the values were obtained:
[1] = test system: Klebsiella pneumoniae; settings: Concentration 32 ug.mL-1;; ASSAY_TEST Inhibition of Bacterial Growth; detection method Absorption (OD600); MEDIA CAMHB; plate type 384well; NBS; CORNING #3640; time 18 hr
[2] = test system: Candida albicans; settings: Concentration 32 ug.mL-1; ASSAY_TEST Inhibition of Fungal Growth; detection method Absorption (OD530)
[3] = test system: Cryptococcus neoformans; settings: Concentration 32 ug.mL-1; ASSAY_TEST Inhibition of Fungal Growth; detection method Resazurin; Absorption (OD600-OD570); plate type 384well; NBS; CORNING #3640

| SMILES | Inhibition [1] | Inhibition [2] | Inhibition [3] |
| --- | --- | --- | --- |
| Cc1cc(Br)ccc1NC(=O)Cn1nc2c(SC3CCCCC3)nccn2c1=O | 10.86% | 1.51% | -21.25% |
| Cc1cc2nn(CC(=O)N3CCCC3)c(=O)n2c(Nc2ccc(C)c(F)c2)n1 | 9.72% | 0.7% | -5.41% |
| Cc1ccc(C)c(Cn2nc3n(CC(C)C)c(=O)c4sccc4n3c2=O)c1 | 7.9% | -1.65% | -8.63% |
| COc1cccc(-n2ccn3c(SCC(=O)c4c[nH]c5ccc(OC)cc45)nnc3c2=O)c1 | 12.06% | 5.77% | -34.12% |
| Cc1ccc(-c2cc3c4nn(CC(=O)Nc5ccccc5Cl)c(=O)n4ccn3n2)cc1 | 2.6% | 0.36% | -23.03% |
| Cc1ccc(-c2cc3c4nnc(CCC(=O)NCc5ccc(F)c(Cl)c5)n4ccn3n2)cc1C | 10.99% | 2.11% | -43.73% |
| Cc1cccc(NC(=O)CSc2nnc3ccc(C(=O)Nc4cccc(F)c4)cn23)c1 | 11.26% | 1.08% | -17.48% |
| Cc1nnc2c(=O)n(CC(=O)Nc3ccc(Br)cc3)c3ccccc3n12 | 3.12% | 2.53% | -1.52% |
| Cc1nnc2c(=O)n(CC(=O)Nc3ccccc3Cl)c3ccccc3n12 | 0.78% | 1.36% | -5.67% |
| Cc1cc(C)cc(NC(=O)Cn2nc3n(C)c(=O)c4c(c(-c5ccccc5)cn4C)n3c2=O)c1 | 6.43% | 0.06% | -5.54% |
| CC(C)CCn1c(=O)c2sccc2n2c(=O)n(CC(=O)N3CCC(Cc4ccccc4)CC3)nc12 | -9.97% | 0.93% | -41.06% |
| Cc1[nH]c2ccccc2c1C(=O)CSc1nnc2c(=O)n(-c3ccc(F)c(F)c3)ccn12 | 14.26% | 1.72% | -11.39% |
| Cc1cc(C)cc(NC(=O)Cn2nc3c4cc(-c5ccc(C)c(C)c5)nn4ccn3c2=O)c1 | 6.91% | 7.8% | -17.96% |
| O=C(Cn1nc2c(Oc3ccccc3)nc3ccccc3n2c1=O)Nc1ccc2c(c1)OCO2 | 4.55% | 16.43% | -9.27% |
| Cc1ccc(Sc2nccn3c(=O)n(CC(=O)N4CCN(c5ccccc5F)CC4)nc23)c(C)c1 | 9.62% | 0.22% | -25.75% |
| O=C(Cn1nc2c(Oc3ccc(Cl)cc3)nccn2c1=O)Nc1ccc2c(c1)OCO2 | 8.17% | 2.32% | -10.77% |
| COC(=O)c1ccc(NC(=O)Cn2nc3ccc(Sc4ccc(C)cc4)nn3c2=O)cc1 | 13.07% | 2.46% | -10.13% |
| Cc1ccc(Sc2ccc3nn(CC(=O)Nc4cccc(Cl)c4)c(=O)n3n2)cc1 | -1.6% | 23.7% | -8.64% |
| CCCn1c(=O)c2sccc2n2c(CCC(=O)NC(C)C34CC5CC(CC(C5)C3)C4)nnc12 (stereo unspecified) | 1.34% | 7.2% | -25.73% |
| CC(=O)c1cccc(NC(=O)Cn2c(=O)c3nnc(C(C)C)n3c3ccccc32)c1 | 4.91% | 5.31% | -19.11% |
| COc1cccc(-n2ccn3c(SCC(=O)c4ccc(F)cc4)nnc3c2=O)c1 | 12.25% | 2.59% | -11.08% |
| COc1ccc(N2CCN(C(=O)Cn3nc4ccc(S(=O)(=O)C(C)(C)C)nn4c3=O)CC2)cc1 | 18.13% | -0.23% | -28.46% |
| CCc1ccc(N(Cc2cccc(F)c2)S(=O)(=O)c2cccn3c(C)nnc23)cc1 | 8.24% | 0.68% | -10.22% |
| COc1ccc(Cl)cc1NC(=O)Cn1nc2c(Sc3ccc(C)cc3C)nccn2c1=O | 5.33% | 2.63% | -21.72% |
| Cc1ccc(NC(=O)Cn2nc3c(Oc4cccc(C)c4C)nccn3c2=O)c(Br)c1 | 10.09% | -2.33% | -8.9% |
| Cc1ccc(NC(=O)Cn2nc3c(Sc4ccccc4)nc4ccccc4n3c2=O)cc1C | 0.03% | 0.48% | -2.74% |
| CCC(C)NC(=O)Cn1nc2ccc(SCc3ccc(Cl)cc3)nn2c1=O (stereo unspecified) | 12.21% | 3.51% | -20.85% |
